Data: PubChem BioAssay (EPA / NIEHS)
Where “and” joins values, the source holds several entries; their conditions need not be identical. Identical values can stand only once. More than one record can exist for a structure, and the calls need not agree. Calls of active or inactive are those of the source. Rule for the calls: active = hit-call score of the fitted dose curve at least 0.9, where 1 is the maximum; inactive = score below 0.9.

Experiments:
[1] = APR_HepG2_NuclearSize_72hr: Apredica 72-hour HepG2 Assay for Nuclear Size (AID 2282925); conditions: high-content imaging, actives raise or lower the signal
Procedure, shortened: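 HepG2 cells dosed 72 h at 0.39–200 uM (10 concentrations, duplicate) in 0.5% v/v DMSO final. Fixed, Hoechst 33342-stained nuclei imaged; nuclear diameter measured by automated image analysis. Bidirectional fit versus DMSO.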

[2] = ATG_CRE_CIS: Attagene CIS-FACTORIAL HepG2 Assay for human cAMP Responsive Element (CRE) binding protein 3 (AID 2282926); conditions: HepG2 CRE cis-reporter, Attagene multiplexed mRNA; actives raise or lower the signal
Procedure, shortened: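 Endogenous CRE-binding activity in HepG2 is reported through a cis-regulated transfected reporter. Following a day of exposure, mRNA levels are determined by reverse transcription PCR and fluorescent fragment analysis; fits run in both directions versus DMSO.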

[3] = target: CCAAT/enhancer-binding protein beta (Homo sapiens) (UniProt P17676); assay: ATG_C_EBP_CIS: Attagene CIS-FACTORIAL HepG2 Assay for human CCAAT/Enhancer Binding Protein (C/EBP) beta (AID 2282927); conditions: HepG2 Attagene cis-factorial transcription factor reporter; actives raise or lower the signal
Chain of CCAAT/enhancer-binding protein beta (Homo sapiens) (P17676 whole entry, looked up): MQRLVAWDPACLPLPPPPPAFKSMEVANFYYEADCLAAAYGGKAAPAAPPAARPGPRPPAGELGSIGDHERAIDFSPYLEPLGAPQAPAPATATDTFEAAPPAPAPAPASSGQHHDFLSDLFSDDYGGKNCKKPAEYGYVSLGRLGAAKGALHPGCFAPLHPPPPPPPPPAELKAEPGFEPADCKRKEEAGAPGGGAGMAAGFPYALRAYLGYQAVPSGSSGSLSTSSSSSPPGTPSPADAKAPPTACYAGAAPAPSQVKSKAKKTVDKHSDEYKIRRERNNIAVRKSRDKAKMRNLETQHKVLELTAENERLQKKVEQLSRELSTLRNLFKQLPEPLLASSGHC
Procedure, shortened: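 HepG2, transient MRTU transfection, 24 h treatment. RT-PCR plus CE fluorescence; DMSO negative control, bidirectional fit.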

[4] = ATG_CMV_CIS: Attagene CIS-FACTORIAL HepG2 Assay for human CMV (Internal Marker) (AID 2282928); conditions: HepG2 CMV promoter reporter, transcription factor profiling; actives raise or lower the signal;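 note: endpoint acts as a background internal control marker rather than a target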
Procedure, shortened: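 CMV internal-marker background readout in transiently transfected HepG2 cells bearing cis-regulated reporter units. Reporter mRNA is measured 24 h after dosing by RT-PCR and capillary electrophoresis, with bidirectional fitting against DMSO.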

[5] = ATG_DR4_LXR_CIS: Attagene CIS-FACTORIAL HepG2 Assay for human Liver X Receptor (LXR), DR4 submotif (AID 2282929); conditions: HepG2 Attagene DR4 cis-reporter, mRNA transcription; actives raise or lower the signal
Procedure, shortened: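 After transient transfection with multiplexed cis-promoter reporter units, HepG2 cells received test chemicals for 24 h. Reporter mRNA induction, detected by fluorescence after RT-PCR and capillary electrophoresis, was scored relative to DMSO.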

[6] = target: Aryl hydrocarbon receptor (Homo sapiens) (UniProt P35869); assay: ATG_Ahr_CIS: Attagene CIS-FACTORIAL HepG2 Assay for human Aryl Hydrocarbon Receptor (Ahr) (AID 2282930); conditions: HepG2 AhR cis-factorial reporter transcription; actives raise or lower the signal
Chain of Aryl hydrocarbon receptor (Homo sapiens) (P35869 whole entry, looked up): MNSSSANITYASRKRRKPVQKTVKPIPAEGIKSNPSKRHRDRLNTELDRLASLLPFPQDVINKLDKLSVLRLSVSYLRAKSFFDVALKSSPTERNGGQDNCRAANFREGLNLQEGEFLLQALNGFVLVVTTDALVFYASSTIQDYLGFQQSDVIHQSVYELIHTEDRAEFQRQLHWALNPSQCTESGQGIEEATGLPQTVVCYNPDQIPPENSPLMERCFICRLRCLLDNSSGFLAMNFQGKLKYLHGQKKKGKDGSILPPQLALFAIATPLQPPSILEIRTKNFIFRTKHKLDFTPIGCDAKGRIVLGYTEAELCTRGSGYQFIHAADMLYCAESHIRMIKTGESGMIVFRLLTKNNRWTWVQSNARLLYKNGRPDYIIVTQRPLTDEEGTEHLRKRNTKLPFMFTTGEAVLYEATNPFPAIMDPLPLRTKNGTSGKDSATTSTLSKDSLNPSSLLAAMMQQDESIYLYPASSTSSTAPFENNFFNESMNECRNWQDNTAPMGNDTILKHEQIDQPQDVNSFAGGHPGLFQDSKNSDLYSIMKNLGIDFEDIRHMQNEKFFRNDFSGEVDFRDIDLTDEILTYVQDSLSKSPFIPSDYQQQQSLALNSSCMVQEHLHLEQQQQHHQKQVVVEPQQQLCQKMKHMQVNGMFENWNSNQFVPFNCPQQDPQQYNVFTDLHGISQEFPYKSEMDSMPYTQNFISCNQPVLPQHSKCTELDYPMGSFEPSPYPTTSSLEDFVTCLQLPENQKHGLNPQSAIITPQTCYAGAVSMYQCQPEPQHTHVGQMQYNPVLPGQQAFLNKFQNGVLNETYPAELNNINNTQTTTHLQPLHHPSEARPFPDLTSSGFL
Procedure, shortened: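 Endogenous factor activity is tracked through cis-promoter reporter units transfected into HepG2 cells. Transcript levels at 24 h are read by fluorescent RT-PCR and capillary electrophoresis, with activity in either direction scored relative to DMSO.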

[7] = ATG_AP_1_CIS: Attagene CIS-FACTORIAL HepG2 Assay for human Activator Protein 1 (AP-1) (AID 2282931); conditions: HepG2 Attagene cis-factorial AP-1 reporter mRNA; actives raise or lower the signal
Procedure, shortened: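 After 24 h incubation with test chemical, RNA from transfected HepG2 cells was reverse-transcribed, amplified, fluorescently labelled and digested before capillary electrophoresis. Reporters were driven by cis-regulatory promoters; activity fitted bidirectionally versus DMSO.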

[8] = ATG_AP_2_CIS: Attagene CIS-FACTORIAL HepG2 Assay for human Activator Protein 2 (AP-2) (AID 2282932); conditions: HepG2 AP-2 cis-reporter, Attagene transcription factor profiling; actives raise or lower the signal
Procedure, shortened: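 HepG2 cells transiently transfected with cis-element reporter units and exposed for 24 h. Reporter mRNA measured by RT-PCR, FAM labelling, HpaI digestion and capillary electrophoresis. Changes in either direction fitted relative to DMSO.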

[9] = ATG_BRE_CIS: Attagene CIS-FACTORIAL HepG2 Assay for human Bone Morphogenetic Protein (BMP) Response Element (BRE) (AID 2282933); conditions: HepG2 BMP response element reporter, Attagene transcription factor profiling; actives raise or lower the signal
Procedure, shortened: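 Endogenous transcription factor activity at a BMP response element was monitored in transfected HepG2 cells 24 h after dosing. Fluorescent RT-PCR products were resolved by capillary electrophoresis, and activity was fitted in both directions versus DMSO.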

[10] = target: Transcription factor E2F1 (Homo sapiens) (UniProt Q01094); assay: ATG_E2F_CIS: Attagene CIS-FACTORIAL HepG2 Assay for human E2F Transcription Factor 1 (AID 2282935); conditions: HepG2 Attagene cis-reporter, E2F reporter RNA transcripts; actives raise or lower the signal
Chain of Transcription factor E2F1 (Homo sapiens) (Q01094 whole entry, looked up): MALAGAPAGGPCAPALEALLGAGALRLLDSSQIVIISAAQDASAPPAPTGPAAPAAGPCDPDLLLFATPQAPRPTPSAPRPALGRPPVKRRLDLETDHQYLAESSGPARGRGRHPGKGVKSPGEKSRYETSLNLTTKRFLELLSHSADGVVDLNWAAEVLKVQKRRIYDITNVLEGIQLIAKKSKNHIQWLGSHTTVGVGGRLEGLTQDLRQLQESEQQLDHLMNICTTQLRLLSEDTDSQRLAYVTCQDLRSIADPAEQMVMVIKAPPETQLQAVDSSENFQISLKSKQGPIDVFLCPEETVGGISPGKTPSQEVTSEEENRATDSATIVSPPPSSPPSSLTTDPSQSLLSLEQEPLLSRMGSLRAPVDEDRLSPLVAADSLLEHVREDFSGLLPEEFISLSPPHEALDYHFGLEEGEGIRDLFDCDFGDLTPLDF
Procedure, shortened: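 Endogenous E2F1 activity read through cis-promoter reporter units transfected into HepG2. After 24 h compound treatment, reporter mRNA measured by RT-PCR, HpaI digestion and capillary electrophoresis. Bidirectional fit versus DMSO.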

[11] = ATG_E_Box_CIS: Attagene CIS-FACTORIAL HepG2 Assay for human Enhancer Box (E-box) (AID 2282936); conditions: HepG2 E-box cis-reporter transcription, actives raise or lower the signal
Procedure, shortened: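 HepG2 cells transiently transfected with multiplexed cis-element reporter units, dosed 24 h; reporter mRNA quantified by RT-PCR, 6-FAM labelling, HpaI digestion and capillary electrophoresis. E-box (USF1) signal fitted bidirectionally vs DMSO.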

[12] = ATG_M_61_CIS: Attagene CIS-FACTORIAL HepG2 Assay for M61 Transcription Factor (Internal Marker) (AID 2282937); conditions: HepG2 Attagene CIS-FACTORIAL M61 internal marker reporter; actives raise or lower the signal
Procedure, shortened: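 Using transiently transfected HepG2 liver cells, reporter transcript levels were assessed 24 h post-dosing by RT-PCR and capillary electrophoresis. Changes in either direction were fitted relative to DMSO controls.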

[13] = ATG_EGR_CIS: Attagene CIS-FACTORIAL HepG2 Assay for human Early Growth Response 1 (EGR1) (AID 2282938); conditions: HepG2 Attagene CIS-FACTORIAL EGR reporter mRNA; actives raise or lower the signal
Procedure, shortened: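 Fluorescent capillary-electrophoresis signal of reporter cDNA fragments serves as read-out. HepG2 cells bear transiently transfected cis-promoter reporter units and are exposed 24 h; gain- or loss-of-signal is fitted against DMSO.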

[14] = ATG_M_19_CIS: Attagene CIS-FACTORIAL HepG2 Assay for M19 Transcription Factor (Internal Marker) (AID 2282939); conditions: HepG2 Attagene CIS-FACTORIAL M19 internal marker reporter; actives raise or lower the signal
Procedure, shortened: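 Background-control endpoint from a multiplexed HepG2 reporter panel. Cells carrying cis-regulated reporter constructs are treated 24 h, then reporter transcripts are amplified, fluorescently labelled and sized by capillary electrophoresis. DMSO defines baseline.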

[15] = ATG_ERE_CIS: Attagene CIS-FACTORIAL HepG2 Assay for Estrogen Response Element (ERE) (AID 2282940); conditions: HepG2 ERE cis-reporter, Attagene RNA transcript; actives raise or lower the signal
Procedure, shortened: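 Cells used were human hepatoma HepG2, transfected with multiple reporter transcription units under cis-regulatory promoters. Reporter mRNA, read 24 h post-dosing via fluorescent RT-PCR products on capillary electrophoresis, was fitted bidirectionally relative to DMSO.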

[16] = ATG_Ets_CIS: Attagene CIS-FACTORIAL HepG2 Assay for human Erythroblast Transformation Specific (ETS) (AID 2282941); conditions: HepG2 ETS cis-reporter transcription, actives raise or lower the signal
Procedure, shortened: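 HepG2 cells transfected with multiple cis-regulated reporter units measuring endogenous ETS-driven transcription, 24 h after dosing. Reporter mRNA quantified by RT-PCR with capillary electrophoresis; bidirectional fit relative to DMSO.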

[17] = target: Hepatocyte nuclear factor 3-beta (Homo sapiens) (UniProt Q9Y261); assay: ATG_FoxA2_CIS: Attagene CIS-FACTORIAL HepG2 Assay for human Forkhead box A2 (FOXA2) (AID 2282942); conditions: HepG2 cis-reporter transcription factor activity, 24 h; actives raise or lower the signal
Chain of Hepatocyte nuclear factor 3-beta (Homo sapiens) (Q9Y261 whole entry, looked up, the tested form may be a part): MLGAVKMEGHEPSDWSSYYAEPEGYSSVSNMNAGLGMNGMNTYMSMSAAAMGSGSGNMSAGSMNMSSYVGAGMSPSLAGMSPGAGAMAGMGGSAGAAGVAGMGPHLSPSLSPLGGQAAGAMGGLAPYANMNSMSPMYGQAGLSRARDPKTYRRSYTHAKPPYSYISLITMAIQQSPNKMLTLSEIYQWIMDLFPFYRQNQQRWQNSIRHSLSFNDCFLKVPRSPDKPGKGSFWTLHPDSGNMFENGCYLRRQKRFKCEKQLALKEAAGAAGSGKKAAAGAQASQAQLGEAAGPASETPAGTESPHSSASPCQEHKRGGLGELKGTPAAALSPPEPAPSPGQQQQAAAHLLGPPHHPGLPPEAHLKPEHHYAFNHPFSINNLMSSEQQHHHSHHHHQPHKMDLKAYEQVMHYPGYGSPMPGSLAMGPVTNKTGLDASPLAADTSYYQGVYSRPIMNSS
Procedure, shortened: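 Fluorescence signal of reporter cDNA fragments, separated by capillary electrophoresis, reflects endogenous transcription factor activity in transfected HepG2 after 24 h. Both increases and decreases fitted against DMSO.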

[18] = ATG_FoxO_CIS: Attagene CIS-FACTORIAL HepG2 Assay for human Forkhead box O (FoxO) (AID 2282943); conditions: HepG2 Attagene cis-reporter, FoxO element, mRNA; actives raise or lower the signal
Procedure, shortened: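 Transfected HepG2 reporter cells exposed to test chemical for 24 h; reporter RNA measured by reverse transcription, PCR and fluorescent capillary electrophoresis; curves fitted for increases and decreases against DMSO.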

[19] = ATG_GATA_CIS: Attagene CIS-FACTORIAL HepG2 Assay for human GATA Binding Protein (AID 2282944); conditions: HepG2 GATA cis-element reporter, Attagene multiplex mRNA; actives raise or lower the signal
Procedure, shortened: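 Endogenous transcription factor activity was captured through cis-promoter-driven reporters in transfected HepG2 cells. After 24 h exposure, reporter transcripts were quantified by RT-PCR with fluorescent capillary electrophoresis, and responses fitted both directions against DMSO.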

[20] = target: Retinoic acid receptor alpha (Homo sapiens) (UniProt P10276); assay: ATG_DR5_RAR_CIS: Attagene CIS-FACTORIAL HepG2 Assay for human Retinoic Acid Receptor Alpha (RARE), DR5 submotif (AID 2282934); conditions: HepG2 Attagene cis-factorial RARE DR5 reporter, mRNA; actives raise or lower the signal;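 for AC50: reporter responds to endogenous RAR alpha beta and gamma in HepG2 not RARA alone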
Chain of Retinoic acid receptor alpha (Homo sapiens) (P10276 whole entry, looked up): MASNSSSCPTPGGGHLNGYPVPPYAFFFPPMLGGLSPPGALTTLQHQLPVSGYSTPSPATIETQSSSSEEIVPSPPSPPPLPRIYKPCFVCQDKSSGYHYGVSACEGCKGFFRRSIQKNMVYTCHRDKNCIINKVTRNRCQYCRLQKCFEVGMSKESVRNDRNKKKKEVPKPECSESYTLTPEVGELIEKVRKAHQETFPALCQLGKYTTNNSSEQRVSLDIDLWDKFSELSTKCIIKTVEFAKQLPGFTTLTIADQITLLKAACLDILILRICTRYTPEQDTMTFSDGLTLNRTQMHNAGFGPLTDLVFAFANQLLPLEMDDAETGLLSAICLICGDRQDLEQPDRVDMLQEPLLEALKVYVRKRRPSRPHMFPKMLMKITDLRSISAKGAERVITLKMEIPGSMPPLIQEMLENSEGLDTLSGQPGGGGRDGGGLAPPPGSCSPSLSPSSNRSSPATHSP
Procedure, shortened: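 After 24 h of chemical exposure, transiently transfected HepG2 cells were lysed for total RNA; the DR5-regulated reporter transcript was quantified via RT-PCR and capillary electrophoresis, with activity fitted bidirectionally against DMSO.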

Measured: AC50

CNC(=S)S
inactive: [1] | [2] | [3] | [4] | [5] | [6] | [7] | [8] | [9] | [10] | [11] | [12] | [13] | [14] | [15] | [16] | [17] | [18] | [19]
active: [4] 50 µM | [6] 33.2 µM | [7] 50 µM | [9] 65.9 µM | [13] 50 µM

N#Cc1nn(-c2c(Cl)cc(C(F)(F)F)cc2Cl)c(N)c1S(=O)C(F)(F)F (stereo unspecified)
active: [2] 17.5 µM | [3] 18.1 µM | [5] 50.5 µM | [7] 9.67 µM | [9] 24.8 µM | [20] 7.78 µM | [11] 29 µM | [13] 35.8 µM
inactive: [2] | [3] | [4] | [5] | [6] | [7] | [8] | [9] | [20] | [10] | [11] | [12] | [13] | [14] | [15] | [16] | [17] | [18] | [19]

COc1cnc(OC)n2nc(NS(=O)(=O)c3c(OCC(F)F)cccc3C(F)(F)F)nc12
not listed: [3] | [20]
inactive: all other assays above

CCCCOC(=O)c1ccccc1C(=O)OCCCC
inactive: [1] | [2] | [4] | [5] | [6] | [7] | [8] | [9] | [20] | [10] | [11] | [12] | [13] | [14] | [16] | [17] | [18] | [19]
active: [5] 177 µM | [7] 68.2 µM and 85.6 µM | [13] 34.1 µM | [15] 50 µM [middle of 5 runs]

CCOC(=O)CC(SP(=S)(OC)OC)C(=O)OCC (stereo unspecified)
inactive: [2] | [4] | [5] | [6] | [7] | [8] | [10] | [11] | [12] | [13] | [14] | [16] | [17] | [18] | [19]
active: [2] 26.6 µM | [7] 41.2 µM | [9] 69.2 µM and 28.1 µM | [13] 100 µM | [15] 100 µM and 27 µM
